Results filed as inconclusive are left out. A call without a number means that no potency is given here. A number with no mark means an inactive call. Active and inactive are the calls of the source. The call rests on the fitted dose curve; in most records, active means well fitted cell-killing curve with a large enough effect; inconclusive means small, poorly fitted or top-dose-only effect, or effect the other way; inactive means flat fitted curve, though single readings scatter.
Assays:
Test in all cases: Primary qHTS to identify gynecologic anti-cancer compounds using libraries of approved drugs and bioactive compounds (AID 1345084); further: nearly all actives have a fitted effect of over 55% in size
C33A = conditions: Gynecologic cancer cell panel viability, ATPlite luminescence, 48 h; series mostly up to 57.5 µM
Outline: (§1)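 Five-concentration response, 48 h; readout is ATP-driven luciferase luminescence.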

CASKI = conditions: Gynecologic cancer cell panel viability, ATPlite luminescence, 48 h; series mostly up to 57.5 µM
Outline: as §1

Es-2 = conditions: Gynecologic cancer cell panel viability, ATPlite luminescence, 48 h; series mostly up to 57.5 µM
Outline: as §1

HeLa = conditions: Gynecologic cancer cell panel viability, ATPlite luminescence, 48 h; series mostly up to 57.5 µM
Outline: as §1

JEG-3 = conditions: Gynecologic cancer cell panel viability, ATPlite luminescence, 48 h; series mostly up to 57.5 µM
Outline: as §1

OV90 = conditions: Gynecologic cancer cell panel viability, ATPlite luminescence, 48 h; series mostly up to 57.5 µM
Outline: as §1

PA-1 = conditions: Gynecologic cancer cell panel viability, ATPlite luminescence, 48 h; series mostly up to 57.5 µM
Outline: as §1

Hek293T = conditions: Gynecologic cancer cell panel viability, ATPlite luminescence, 48 h, control line for the selectivity index; series mostly up to 57.5 µM
Outline: as §1
Potency means the concentration at half of the fitted maximal effect.

How did the Potency (C33A) turn out when `C=C1C(=O)O[C@@H]2C[C@@]3(C)CCCC(=C)[C@]3(O)C[C@H]12` was run?
The Potency was “inactive”.

What about the Potency (CASKI) of the same compound?
The Potency was “inactive”.

What about the Potency (Es-2) of the same compound?
Its Potency is “inactive”.

And the Potency (HeLa)?
Its Potency is “inactive”.

What about the Potency (JEG-3) of the same compound?
Its Potency is “inactive”.

What about the Potency (OV90) of the same compound?
Its Potency is “inactive”.

Which Potency (C33A) does the source give for `Cn1sc(=O)n(Cc2ccccc2)c1=O` here?
Its Potency is “inactive”.

What about the Potency (CASKI) of the same compound?
The Potency was “inactive”.

And the Potency (Es-2)?
The Potency was “inactive”.

What about the Potency (HeLa) of the same compound?
Its Potency is “inactive”.

What about the Potency (OV90) of the same compound?
The Potency was “inactive”.

And the Potency (PA-1)?
The Potency was “inactive”.

With `CCc1cccc(CC)c1-n1c(C=C(C)C)c(C(=O)N2CCNCC2)cc(-c2nc(-c3ccc(C(F)(F)F)cc3)cs2)c1=O` as the compound, how does the Potency (C33A) read?
Its Potency is “inactive”.

What about the Potency (CASKI) of the same compound?
Its Potency is “inactive”.

What about the Potency (Es-2) of the same compound?
The Potency was “inactive”.

And the Potency (HeLa)?
The Potency was “inactive”.

What about the Potency (Hek293T) of the same compound?
The Potency was “inactive”.

And the Potency (JEG-3)?
Its Potency is “inactive”.

What about the Potency (PA-1) of the same compound?
The Potency was “inactive”.

How did the Potency (C33A) turn out when `C[C@@H](N[C@H]1CCCC[C@@H]1NC(=O)c1ccc(Cl)cc1)c1cccc2ccccc12` was run?
Its Potency is “inactive”.

What about the Potency (CASKI) of the same compound?
Its Potency is “inactive”.

What about the Potency (Es-2) of the same compound?
Its Potency is “inactive”.

And the Potency (HeLa)?
The Potency was “inactive”.

And the Potency (Hek293T)?
The Potency was “inactive”.

And the Potency (OV90)?
Its Potency is “inactive”.

What about the Potency (PA-1) of the same compound?
Its Potency is “inactive”.

How did the Potency (C33A) turn out when `Cc1cn(CCN2CCN(c3ccccc3-c3cc(C#N)cc(C(=O)NCCCN4CCCC4)c3)CC2)c2ccccc12` was run?
The Potency was “inactive”.

And the Potency (CASKI)?
The Potency was “inactive”.

And the Potency (Es-2)?
Its Potency is “inactive”.

And the Potency (HeLa)?
The Potency was “inactive”.

What about the Potency (Hek293T) of the same compound?
The Potency was “inactive”.

And the Potency (JEG-3)?
Its Potency is “inactive”.

What about the Potency (PA-1) of the same compound?
Its Potency is “inactive”.

`Nc1nc2c(c(N3CC[C@@H](N)C3)n1)CCCc1ccccc1-2` was tested. Which Potency (C33A) did it give?
Its Potency is “inactive”.

What about the Potency (CASKI) of the same compound?
Its Potency is “inactive”.

And the Potency (Es-2)?
The Potency was “inactive”.

And the Potency (HeLa)?
The Potency was “inactive”.

And the Potency (JEG-3)?
The Potency was “inactive”.

What about the Potency (PA-1) of the same compound?
Its Potency is “inactive”.

With `CC(=O)OC1CC(C)(C(=O)O)CC2C3=CC(=O)C4C5(C)CCC(OC6OC(C(=O)O)C(O)C(O)C6OC6OC(C(=O)O)C(O)C(O)C6O)C(C)(C)C5CCC4(C)C3(C)CCC12C` (stereo not given) as the compound, how does the activity change, negative = cytotoxicity (C33A) read?
Its activity change, negative = cytotoxicity is 10.4% [at 11.6 µM].

What about the activity change, negative = cytotoxicity (CASKI) of the same compound?
The activity change, negative = cytotoxicity was 12.9% [at 11.6 µM].

What about the activity change, negative = cytotoxicity (Es-2) of the same compound?
The activity change, negative = cytotoxicity was 12.5% [at 11.6 µM].

And the activity change, negative = cytotoxicity (HeLa)?
The activity change, negative = cytotoxicity was 14.8% [at 11.6 µM].

And the activity change, negative = cytotoxicity (Hek293T)?
The activity change, negative = cytotoxicity was 7.86% [at 11.6 µM].

What about the activity change, negative = cytotoxicity (JEG-3) of the same compound?
Its activity change, negative = cytotoxicity is 5.64% [at 11.6 µM].

What about the activity change, negative = cytotoxicity (OV90) of the same compound?
Its activity change, negative = cytotoxicity is 2.42% [at 11.6 µM].

And the activity change, negative = cytotoxicity (PA-1)?
Its activity change, negative = cytotoxicity is 22.8% [at 11.6 µM].

How did the Potency (C33A) turn out when `C=C1C(=O)O[C@@H]2C=C(COC(C)=O)CC/C=C(\CO)CC[C@@H]12` was run?
The Potency was “inactive”.

And the Potency (CASKI)?
Its Potency is “inactive”.

What about the Potency (Es-2) of the same compound?
Its Potency is “inactive”.

And the Potency (HeLa)?
The Potency was “inactive”.

What about the Potency (Hek293T) of the same compound?
The Potency was “inactive”.

And the Potency (JEG-3)?
The Potency was “inactive”.

And the Potency (OV90)?
Its Potency is “inactive”.

And the Potency (PA-1)?
The Potency was “inactive”.

Which Potency (C33A) does the source give for `C=C1CC2OC(=O)C(=C)C2C(OC(=O)/C(C)=C\C)CC2(C)OC1=CC2=O` (stereo not given) here?
The Potency was 11.2 µM (active).

And the Potency (CASKI)?
Its Potency is “inactive”.

And the Potency (Es-2)?
Its Potency is 10 µM (active).

What about the Potency (HeLa) of the same compound?
The Potency was “inactive”.

And the Potency (OV90)?
The Potency was “inactive”.

For `C=C(C)C1CC(O)C(C)C12CC(O)C1(C)OC1C2O` (stereo not given), which Potency (C33A) is on record?
Its Potency is 11.2 µM (active).

And the Potency (CASKI)?
Its Potency is 12.6 µM (active).

And the Potency (Es-2)?
The Potency was 8.91 µM (active).

And the Potency (HeLa)?
The Potency was 14.1 µM (active).

And the Potency (JEG-3)?
Its Potency is 28.2 µM (active).

And the Potency (OV90)?
The Potency was 7.08 µM (active).

What about the Potency (PA-1) of the same compound?
The Potency was 8.91 µM (active).

`C=CC(C)(O)CC[C@@H]1[C@@]2(C)CCCC(C)(C)C2CC[C@@]1(C)O` (stereo not given in full) was tested. Which Potency (C33A) did it give?
The Potency was “inactive”.

And the Potency (CASKI)?
The Potency was “inactive”.

What about the Potency (Es-2) of the same compound?
Its Potency is “inactive”.

What about the Potency (HeLa) of the same compound?
The Potency was “inactive”.

What about the Potency (Hek293T) of the same compound?
Its Potency is “inactive”.

What about the Potency (JEG-3) of the same compound?
Its Potency is “inactive”.

What about the Potency (OV90) of the same compound?
Its Potency is “inactive”.

What about the Potency (PA-1) of the same compound?
Its Potency is “inactive”.

With `Cc1nc(NC(=O)N2CCCC2C(N)=O)sc1-c1ccnc(C(C)(C)C(F)(F)F)c1` (stereo not given) as the compound, how does the Potency (C33A) read?
Its Potency is “inactive”.

And the Potency (CASKI)?
The Potency was 3.55 µM (active).

What about the Potency (Es-2) of the same compound?
The Potency was “inactive”.

And the Potency (Hek293T)?
The Potency was “inactive”.

And the Potency (JEG-3)?
Its Potency is “inactive”.

Which results are given for `CC#CC(=O)Nc1ccc2ncnc(Nc3cccc(Br)c3)c2c1`?
Potency (C33A): 11.2 µM (active); Potency (CASKI): 8.91 µM (active); Potency (Es-2): 14.1 µM (active); Potency (JEG-3): inactive; Potency (OV90): inactive; Potency (PA-1): 7.94 µM (active)

Which results are given for `O=C(c1c(F)ccc(NS(=O)(=O)N2CC[C@@H](F)C2)c1F)c1c[nH]c2ncc(-c3cnc(C4CC4)nc3)cc12`?
Potency (C33A): inactive; Potency (CASKI): inactive; Potency (HeLa): inactive; Potency (Hek293T): inactive; Potency (JEG-3): inactive; Potency (PA-1): inactive

Which results are given for `COc1cc2ncnc(Oc3ccc(CC(=O)Nc4cnn(C(C)C)c4)cc3)c2cc1OC`?
Potency (C33A): inactive; Potency (Es-2): inactive; Potency (HeLa): inactive; Potency (Hek293T): inactive; Potency (JEG-3): inactive; Potency (OV90): inactive; Potency (PA-1): inactive

`O=C(NCCCNC(=O)c1ccc[nH]c1=O)c1cc(-c2ccccc2)on1` was tested. Which Potency (C33A) did it give?
The Potency was “inactive”.

And the Potency (CASKI)?
The Potency was “inactive”.

And the Potency (PA-1)?
The Potency was 8.91 µM (active).

For `Cn1c(CO)c(-c2ccccc2)c2cc([N+](=O)[O-])ccc21`, which Potency (C33A) is on record?
Its Potency is “inactive”.

What about the Potency (CASKI) of the same compound?
The Potency was “inactive”.

What about the Potency (Es-2) of the same compound?
Its Potency is “inactive”.

And the Potency (Hek293T)?
The Potency was “inactive”.

What about the Potency (JEG-3) of the same compound?
Its Potency is “inactive”.

What about the Potency (OV90) of the same compound?
The Potency was “inactive”.

And the Potency (PA-1)?
Its Potency is “inactive”.

`C=C1C(=O)O[C@@H]2[C@H]1CC[C@H](C)C(CCC(=O)O)C2(C)O` (stereo not given in full) was tested. Which Potency (C33A) did it give?
Its Potency is “inactive”.

What about the Potency (CASKI) of the same compound?
The Potency was “inactive”.

What about the Potency (HeLa) of the same compound?
The Potency was “inactive”.

`CC(C)S(=O)(=O)Nc1ccc(F)c(C(=O)c2c[nH]c3ncc(-c4cccnc4)cc23)c1F` was tested. Which Potency (C33A) did it give?
The Potency was “inactive”.

And the Potency (CASKI)?
Its Potency is “inactive”.

And the Potency (Hek293T)?
Its Potency is “inactive”.

What about the Potency (JEG-3) of the same compound?
The Potency was “inactive”.

Which Potency (C33A) does the source give for `CCN(CC)C(=O)c1ccc(Nc2nc(OCC3CCCCC3)c3[nH]cnc3n2)cc1` here?
The Potency was “inactive”.

And the Potency (Es-2)?
Its Potency is “inactive”.

What about the Potency (HeLa) of the same compound?
The Potency was 28.2 µM (active).

And the Potency (Hek293T)?
Its Potency is “inactive”.

And the Potency (JEG-3)?
Its Potency is “inactive”.

What about the Potency (OV90) of the same compound?
Its Potency is “inactive”.

`Cn1ncc(Cl)c1-c1cc(C(=O)NC(CN)Cc2ccc(F)c(F)c2)oc1Cl` (stereo not given) was tested. Which Potency (C33A) did it give?
The Potency was 3.16 µM (active).

And the Potency (Es-2)?
The Potency was “inactive”.

What about the Potency (HeLa) of the same compound?
Its Potency is “inactive”.

What about the Potency (Hek293T) of the same compound?
The Potency was 0.794 µM (active).

How did the Potency (C33A) turn out when `CC1CCCC[C@H]2C(=O)C=C[C@H](O)[C@@H]2CC(=O)O1` (stereo not given in full) was run?
Its Potency is 20 µM (active).

And the Potency (CASKI)?
Its Potency is “inactive”.

What about the Potency (Es-2) of the same compound?
Its Potency is 10 µM (active).

And the Potency (Hek293T)?
The Potency was 15.8 µM (active).

And the Potency (PA-1)?
Its Potency is 10 µM (active).

Which Potency (C33A) does the source give for `C=C(C)C(=O)O[C@H]1[C@H]2C(=C)C(=O)O[C@@H]2C[C@@H](C)[C@@H]2O[C@@H]2C(=O)[C@](C)(O)[C@@H]1OC(=O)C(=C)C` here?
Its Potency is 10 µM (active).

And the Potency (CASKI)?
The Potency was 10 µM (active).

What about the Potency (Es-2) of the same compound?
Its Potency is 7.94 µM (active).

And the Potency (Hek293T)?
The Potency was 2.82 µM (active).

What about the Potency (JEG-3) of the same compound?
Its Potency is 12.6 µM (active).

For `CN1CCN(C2CCN(C(=O)Nc3cc(Oc4ccc(NC(=O)C5(C(=O)Nc6ccc(F)cc6)CC5)c(F)c4)ccn3)CC2)CC1`, which Potency (C33A) is on record?
The Potency was “inactive”.

What about the Potency (CASKI) of the same compound?
Its Potency is “inactive”.

And the Potency (HeLa)?
Its Potency is “inactive”.

What about the Potency (Hek293T) of the same compound?
Its Potency is “inactive”.

— PubChem BioAssay (NCATS)
